Experimental data reported in PubChem BioAssay (NCI).
The panel holds about 83,000 compounds, 20% with a hit somewhere; the sample as a whole holds those more often.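 Single-dose data. Exposure time 48 hours. Values below 10 considered active.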 A number with no mark means an inactive call. Activity calls are given as the source filed them.

Legend:
Test in all cases: NCI-60 one-dose screen, 48 h (100 = growth as untreated, 0 = no growth, -100 = all killed)
Settings in all cases: 10 µM unless noted
HCT-15 colon = test system: HCT-15 colon
HT29 colon = test system: HT29 colon
SNB-75 CNS = test system: SNB-75 CNS
U251 CNS = test system: U251 CNS
PC-3 prostate = test system: PC-3 prostate
SK-MEL-5 melanoma = test system: SK-MEL-5 melanoma
UACC-62 melanoma = test system: UACC-62 melanoma
SK-MEL-28 melanoma = test system: SK-MEL-28 melanoma
SK-MEL-2 melanoma = test system: SK-MEL-2 melanoma
EKVX NSCLC = test system: EKVX NSCLC
SN12C renal = test system: SN12C renal
UO-31 renal = test system: UO-31 renal
TK-10 renal = test system: TK-10 renal
ACHN renal = test system: ACHN renal
CAKI-1 renal = test system: CAKI-1 renal
A498 renal = test system: A498 renal
CCRF-CEM leukemia = test system: CCRF-CEM leukemia
MOLT-4 leukemia = test system: MOLT-4 leukemia
LOX IMVI melanoma = test system: LOX IMVI melanoma
SNB-19 CNS = test system: SNB-19 CNS

SMILES | growth (HCT-15 colon) | growth (HT29 colon) | growth (SNB-75 CNS) | growth (U251 CNS) | growth (PC-3 prostate) | growth (SK-MEL-5 melanoma) | growth (UACC-62 melanoma) | growth (SK-MEL-28 melanoma) | growth (SK-MEL-2 melanoma) | growth (EKVX NSCLC) | growth (SN12C renal) | growth (UO-31 renal) | growth (TK-10 renal) | growth (ACHN renal) | growth (CAKI-1 renal) | growth (A498 renal) | growth (CCRF-CEM leukemia) | growth (MOLT-4 leukemia) | growth (LOX IMVI melanoma) | growth (SNB-19 CNS)
COc1cc2nc(Cl)nc(Nc3cccc(C(=O)/C=C/c4ccccc4)c3)c2cc1OC | -34.1% (active) | 4.17% (active) | 62.1% | 21.4% | 49.2% | 68.8% | 57.8% | 56.4% | 86.8% | 81.5% | 59.5% | 50.8% | 143% | 13.7% | 48.4% | 90.6% | 28.9% | 34.5% | – | –
C=C1C(=O)O[C@H]2[C@H]1CC/C(Cn1cc(-c3ccc(OC)cc3)nn1)=C\CC[C@@]1(C)O[C@@H]21 | -71.4% (active) | -82% (active) | 91.4% | 23% | 39.4% | 41.8% | – | – | 61.9% | 85.4% | 0.315% (active) | -86.2% (active) | -84.1% (active) | 6.78% (active) | -4.52% (active) | 31.7% | -32.6% (active) | -32.9% (active) | -79.3% (active) | –
CC1=CC(=O)N(c2cccc3c(N4C(=O)C=C(C)C4=O)cccc23)C1=O | -2.7% (active) | 18% | 74.1% | 83.9% | 94.8% | 105% | 94.5% | 103% | 87.5% | 108% | 93.3% | 33.3% | 35.3% | 1.27% (active) | 10.9% | 124% | 11.2% | – | – | –
c1ccc(-c2nc(Nc3ccc(-c4nc5ccccc5[nH]4)cc3)nc(N3CCOCC3)n2)cc1 | -68.9% (active) | -59.9% (active) | -89.6% (active) | -67.5% (active) | -35.5% (active) | -95.4% (active) | – | -82.9% (active) | -52.7% (active) | -66.9% (active) | -62.8% (active) | -60.6% (active) | -58.1% (active) | -58.9% (active) | -89.4% (active) | -83.4% (active) | -15.7% (active) | -37.8% (active) | -89% (active) | –
Cc1ccc(N(CC(=O)Nc2ccc(S(=O)(=O)NC3CCN(C)CC3)cc2)S(=O)(=O)c2ccc(Cl)cc2)cc1 | 90.6% | 10.2% | 58.7% | 19.5% | 84.1% | -9.84% (active) | – | -68.3% (active) | 104% | 99.4% | 85% | 83.3% | 105% | 96.6% | 89% | 84.6% | 20.9% | 70.5% | -58.1% (active) | –
Oc1ccc(CCC2CCCC(CCc3ccc(OCCF)cc3)N2)cc1 (centres undefined) | 88.1% | 87.2% | 78.7% | 85.8% | 87.8% | 90% | – | – | 104% | 105% | 89.6% | 72% | 96.7% | 99.8% | 89.2% | 96.9% | 88.3% | 76.2% | 98.7% | –
COc1cc2[nH]c(C(=O)c3cc(OC)c(OC)c(OC)c3)c(N)c2cc1C#CC1CC1 | 23.1% | – | -4.88% (active) | 45% | 16.7% | 18.4% | 34.4% | 35.2% | 34.7% | – | 61% | 38.2% | 92.2% | 24.8% | – | -13.4% (active) | 24.9% | 44.5% | 36.1% | 45.1%
CC(=O)O[C@@H]1CCN2C(=O)N(C)c3ccccc3[C@@H]2C1 | 103% | 104% | 89% | 102% | 89.1% | 104% | – | – | 102% | 114% | 98.9% | 94.5% | 99.6% | 98.6% | 95.3% | 114% | 105% | 99.6% | 98.6% | –
